Results on 157 variants are retold here after a collection of fitness landscapes (doi:10.1126/science.1257360).

The chains are these.
B1: PhoQ; a variant is named by its letters at X, in order, P23837 (parent)
chain: MKKLLRLFFPLSLRVRFLLATAAVVLVLSLAYGMVALIGYSVSFDKTTFRLLRGESNLFYTLAKWENNKLHVELPENIDKQSPTMTLIYDENGQLLWAQRDVPWLMKMIQPDWLKSNGFHEIEADVNDTSLLLSGDHSIQQQLQEVREDDDDAEMTHSVAVNVYPATSRMPKLTIVVVDTIPVELKSSYMVWSWFIYVLSANLLLVIPLLWVAAWWSLRPIEALAKEVRELEEHNRELLNPATTRELTSLVRNLNRLLKSERERYDKYRTTLTDLTHSLKTPLXXLQXXLRSLRSEKMSVSDAEPVMLEQISRISQQIGYYLHRASMRGGTLLSRELHPVAPLLDNLTSALNKVYQRKGVNISLDISPEISFVGEQNDFVEVMGNVLDNACKYCLEFVEISARQTDEHLYIVVEDDGPGIPLSKREVIFDRGQRVDTLRPGQGVGLAVAREITEQYEGKIVAGESMLGGARMEVIFGRQHSAPKDE

In all, about 140,000 sequences were measured (“enrichment ratio after two sorts for PhoP signalling”: median about 0, highest 2% from about 11 on). What follows is part of a selection rich in the highest values, with near analogues and random picks from the rest.

In this assay the parent is B1. The assay can be described thus: enrichment ratio after two sorts for PhoP signalling (ratio (wild type AVST 3.29)); higher = more functional. The following applies: with PhoP (E. coli).
Take SFIL: the enrichment ratio was not above 0.25.

Regarding GTSW, the enrichment ratio is not above 0.25.

As for QVGM, the enrichment ratio stood at 0.458.

For TTQP, the enrichment ratio was not above 0.25.

LWAS: the enrichment ratio is not above 0.25.

Regarding DYTN, the enrichment ratio was not above 0.25.

As for KRCM, the enrichment ratio was not above 0.25.

As to GMCK, the enrichment ratio was not above 0.25.

Regarding HRCM, the enrichment ratio was not above 0.25.

For the variant KMCM, the enrichment ratio was not above 0.25.

Consider GMCM, for which the enrichment ratio amounted to 22.

Take TRCM: the enrichment ratio was found to be 12.4.

On to EYMP, for which the enrichment ratio was not above 0.25.

MHHS: the enrichment ratio was not above 0.25.

As to YVFC, the enrichment ratio was not above 0.25.

In the case of GPTW, the enrichment ratio was not above 0.25.

With RAKA, the enrichment ratio was not above 0.25.

As to AGTK, the enrichment ratio was not above 0.25.

As to KSTI, the enrichment ratio is not above 0.25.

Regarding AGTH, the enrichment ratio is 5.3.

With TGTI, the enrichment ratio was found to be 13.2.

Turning to RGTI, the enrichment ratio was not above 0.25.

On to AGTI, for which the enrichment ratio was determined as 16.7.

Take QIMM: the enrichment ratio is not above 0.25.

With SDFW, the enrichment ratio was not above 0.25.

Take QQHA: the enrichment ratio was not above 0.25.

With GQMD, the enrichment ratio was not above 0.25.

For YKAP, the enrichment ratio was not above 0.25.

Take KLPM: the enrichment ratio is not above 0.25.

In the case of FVPN, the enrichment ratio was not above 0.25.

Consider AQQN, for which the enrichment ratio is not above 0.25.

For YTAN, the enrichment ratio is not above 0.25.

As to IQAA, the enrichment ratio is not above 0.25.

For the variant AQAN, the enrichment ratio worked out at 18.7.

Turning to ATAN, the enrichment ratio turned out to be 29.1.

Regarding AQAS, the enrichment ratio is 18.6.

As for WQAS, the enrichment ratio was not above 0.25.

Turning to AQAA, the enrichment ratio worked out at 12.7.

In the case of AKAA, the enrichment ratio turned out to be 4.65.

As for ATMN, the enrichment ratio was not above 0.25.

AKAN: the enrichment ratio is not above 0.25.

AKAS: the enrichment ratio was determined as 9.64.

For AYFR, the enrichment ratio is not above 0.25.

Take WMYW: the enrichment ratio is not above 0.25.

Take IMAW: the enrichment ratio was not above 0.25.

As for RNGP, the enrichment ratio is not above 0.25.

As for PWQL, the enrichment ratio was determined as 0.791.

Consider DNHF, for which the enrichment ratio was not above 0.25.

On to TNNI, for which the enrichment ratio was 3.41.

For the variant MAGS, the enrichment ratio is 17.7.

With NAGF, the enrichment ratio was not above 0.25.

Regarding MAVK, the enrichment ratio is not above 0.25.

For KAGF, the enrichment ratio was not above 0.25.

For the variant MAGF, the enrichment ratio is 14.5.

For the variant MAGD, the enrichment ratio was not above 0.25.

With AHRA, the enrichment ratio was not above 0.25.

Consider CFDS, for which the enrichment ratio was not above 0.25.

MCPV: the enrichment ratio is not above 0.25.

Regarding DLEL, the enrichment ratio was not above 0.25.

Take LYPG: the enrichment ratio was not above 0.25.

On to ASCF, for which the enrichment ratio was found to be 9.91.

For ASCH, the enrichment ratio worked out at 13.6.

As to ASVH, the enrichment ratio is 8.62.

With KSMH, the enrichment ratio was not above 0.25.

On to ASMH, for which the enrichment ratio was determined as 16.5.

As for ASTH, the enrichment ratio came to 6.74.

For KDVM, the enrichment ratio was not above 0.25.

For the variant DIWH, the enrichment ratio is not above 0.25.

RDYH: the enrichment ratio is not above 0.25.

As to KKLQ, the enrichment ratio is not above 0.25.

For the variant YHEH, the enrichment ratio is not above 0.25.

As for RDFI, the enrichment ratio is not above 0.25.

For the variant QEYT, the enrichment ratio came to 20.9.

For LTYT, the enrichment ratio is not above 0.25.

As to FFFQ, the enrichment ratio is not above 0.25.

With MVFE, the enrichment ratio is not above 0.25.

On to QRYT, for which the enrichment ratio was not above 0.25.

For MVHP, the enrichment ratio came out at 0.338.

Take QGFE: the enrichment ratio is not above 0.25.

On to MVFQ, for which the enrichment ratio is 13.2.

Take QGFQ: the enrichment ratio came to 13.4.

For the variant STYT, the enrichment ratio came to 0.437.

With LNYT, the enrichment ratio was not above 0.25.

For LEYT, the enrichment ratio came out at 11.9.

On to PAIE, for which the enrichment ratio is not above 0.25.

In the case of FSRF, the enrichment ratio was not above 0.25.

As to SYCE, the enrichment ratio stood at 2.48.

VEGN: the enrichment ratio was not above 0.25.

As for RAVD, the enrichment ratio is not above 0.25.

VDID: the enrichment ratio is not above 0.25.

Turning to QGYI, the enrichment ratio came out at 17.5.

As for QGYV, the enrichment ratio turned out to be 11.2.

For the variant QGYK, the enrichment ratio came to 0.706.

Regarding FFGG, the enrichment ratio is not above 0.25.

For the variant QGCS, the enrichment ratio was not above 0.25.

On to QGCK, for which the enrichment ratio was not above 0.25.

FFWS: the enrichment ratio was not above 0.25.

With QGGG, the enrichment ratio was found to be 17.7.

On to QGCI, for which the enrichment ratio was 19.5.

On to FQWS, for which the enrichment ratio is not above 0.25.

Regarding QGWS, the enrichment ratio was 20.8.

As for TPGG, the enrichment ratio is not above 0.25.

On to NSEV, for which the enrichment ratio was not above 0.25.

GKAT: the enrichment ratio is not above 0.25.

With WHGN, the enrichment ratio was not above 0.25.

In the case of NVPF, the enrichment ratio is not above 0.25.

For MAFE, the enrichment ratio was found to be 8.88.

With QGRA, the enrichment ratio is not above 0.25.

As for QGWI, the enrichment ratio is 22.5.

For the variant MEFQ, the enrichment ratio came to 3.08.

On to QGDS, for which the enrichment ratio is not above 0.25.

In the case of QEYI, the enrichment ratio was found to be 13.9.

On to STYI, for which the enrichment ratio was not above 0.25.

As for QRWS, the enrichment ratio is not above 0.25.

In the case of MAFQ, the enrichment ratio was 24.4.

Consider QEFA, for which the enrichment ratio was 0.476.

For the variant QEWS, the enrichment ratio came to 13.4.

Turning to QPWS, the enrichment ratio was not above 0.25.

RMEL: the enrichment ratio is not above 0.25.

DLMW: the enrichment ratio is not above 0.25.

Turning to PLYK, the enrichment ratio was not above 0.25.

As to KDVS, the enrichment ratio is not above 0.25.

With RYGQ, the enrichment ratio was not above 0.25.

Take QQYQ: the enrichment ratio was not above 0.25.

Regarding NKEY, the enrichment ratio is not above 0.25.

For the variant TTLW, the enrichment ratio was not above 0.25.

Consider VACH, for which the enrichment ratio was not above 0.25.

As to ISIQ, the enrichment ratio was not above 0.25.

On to FFWE, for which the enrichment ratio was not above 0.25.

For the variant FCWE, the enrichment ratio was not above 0.25.

With QGWE, the enrichment ratio is 14.3.

For QGGS, the enrichment ratio is 14.5.

On to FFGS, for which the enrichment ratio was not above 0.25.

Regarding QPGS, the enrichment ratio is not above 0.25.

As to FTRQ, the enrichment ratio is not above 0.25.

Regarding DCTH, the enrichment ratio was not above 0.25.

Take VFMI: the enrichment ratio was not above 0.25.

In the case of SHFN, the enrichment ratio is not above 0.25.

For the variant FRIN, the enrichment ratio was not above 0.25.

For the variant TSTC, the enrichment ratio worked out at 17.2.

Consider FSSA, for which the enrichment ratio is not above 0.25.

For the variant KSSC, the enrichment ratio was not above 0.25.

As for NSSC, the enrichment ratio is not above 0.25.

For TSSA, the enrichment ratio is 11.3.

TSNK: the enrichment ratio was not above 0.25.

Take TSSC: the enrichment ratio was 12.8.

Regarding MMTC, the enrichment ratio was not above 0.25.

Consider KSSA, for which the enrichment ratio is not above 0.25.

Consider TVTC, for which the enrichment ratio is 14.5.

SPTC: the enrichment ratio is not above 0.25.

With KSTC, the enrichment ratio is not above 0.25.

Consider NVLH, for which the enrichment ratio is not above 0.25.

With LSRG, the enrichment ratio was not above 0.25.

Consider REYW, for which the enrichment ratio is not above 0.25.

For the variant PQTM, the enrichment ratio is not above 0.25.

TVEK: the enrichment ratio amounted to 13.3.

Regarding PVEK, the enrichment ratio was not above 0.25.
